Reference: PubChem BioAssay AID743201 (The Scripps Research Institute Molecular Screening Center, 2013)
Among all 1,500 compounds or so, about 420 (28%) were called active. The list is a sample of the results. Unmarked numbers belong to inactive results. Cut-off read from the data, not from the text of the source: active = inhibition above about 9.5%; inactive = the rest.

Assay: LD9 cell viability loss – luminescence, high throughput, cytotoxicity control for cell surface PrPc inhibitor project (AID 743201)
Details: LD9 cells cytotoxicity, at 13.8 µM, active compounds read high

| SMILES | inhibition |
| --- | --- |
| CN(C)CCNC(=O)c1ccc(Cl)c2cc3ccccc3nc12 | 62.4% (active) |
| CCOC(=O)c1c(C)[nH]c(=S)c(C#N)c1-c1ccccc1 | -0.71% |
| O=C1CCCC2=C1C(c1cccs1)n1nc(SCc3ccccc3)nc1N2 (stereo not drawn) | -3.22% |
| Cc1cccc(CS(=O)(=O)c2ncc(Cl)c(C(=O)Nc3ccc(F)cc3)n2)c1 | 97.1% (active) |
| C=CCNC(=O)CSc1nc2scc(-c3ccco3)c2c(=O)n1CC=C | -1.71% |
| N#C/C=C1\Sc2ccccc2C(=O)N1CC(=O)N1CCN(S(=O)(=O)c2ccccc2)CC1 | -0.34% |
| COc1ccc(OC)c(NC(=O)c2cc(-c3cc(F)ccc3OCC3CCCO3)n[nH]2)c1 (stereo not drawn) | 6.36% |
| CC(=O)N1CCCc2cc(S(=O)(=O)N3CCCC(C(=O)N4CCN(c5cccc(Cl)c5)CC4)C3)ccc21 (stereo not drawn) | 24.1% (active) |
| O=C(CC(O)(C(F)(F)F)C(F)(F)F)Nc1ccc(Cl)c(Cl)c1 | 59.4% (active) |
| Cc1ccc(NC(=O)c2sc3nc(N)c(C#N)cc3c2N)cc1 | 14.7% (active) |
| O=C(Nc1ccc(C2CC2(Cl)Cl)cc1)c1cccc([N+](=O)[O-])c1 (stereo not drawn) | 22.1% (active) |
| CCCCCCCCCCCCn1ccc(=N)cc1 | 33.6% (active) |
| O=C(COC(=O)c1ccccc1SCC(=O)NC1CCCCC1)NC1CCCCC1 | -4.15% |
| CO[C@H]([C@H](C)/C=C/N(C)C=O)[C@@H](C)C(=O)CC[C@H](C)[C@H](O)[C@H](C)[C@H]1OC(=O)/C=C/C(C)=C/[C@H](O)[C@H](OC)C[C@@H]2C=CC[C@@H](C[C@H](OC)[C@@]3(CO3)[C@@H](OC)C[C@@H](OC)[C@@H]1C)O2 | 22.6% (active) |
| CCCCCCCCn1c2c(c(=N)c3c1CCC3)CCCC2 | 27.8% (active) |
| CCc1c(C)nc2cc(-c3cccs3)[nH]n2c1=O | -5.48% |
| COC(=O)Cc1[nH]n(-c2nc3ccccc3s2)c(=O)c1C(C)=Nc1ccc(OC)cc1 | -5.36% |
| FC(F)(F)c1cccc(NC(=S)OC2CCC23CCC(c2ccccc2)CC3)c1 (stereo not drawn) | 6.03% |
| O=C(/C=C/c1ccc([N+](=O)[O-])o1)NNC(=O)c1ccc(F)cc1 | 81% (active) |
| COc1cccc2sc3cc(NCC[C@@H]4CCCN4C)ccc3c(=O)c12 | 3.87% |
| O=C(Cc1ccccc1)Nc1cccc(NC(=O)c2ccccc2)c1 | -4% |

| SMILES | inhibition |
| --- | --- |
| Cc1cc2cc(CNC(=O)c3ccc(S(=O)(=O)N4CCOCC4)cc3)ccc2[nH]1 | -3.01% |
| Cc1[nH]n(-c2ccccc2)c(=O)c1/C=N/NC(=O)c1ccoc1C | 21.3% (active) |
| CC(=O)N1c2ccc(S(=O)(=O)N3CCCC(C(=O)Nc4cccc(F)c4)C3)cc2CC1C (stereo not drawn) | 10.8% (active) |
| CN1/C(=C\C(=O)c2oc3ccccc3c2N)C(C)(C)c2ccccc21 | 7.55% |
| CC1(C)Cc2ccccc2-c2[nH]c(=S)[nH]c(=O)c21 | 0.24% |
| N#Cc1c(-c2cccs2)nc(SCC(=O)c2ccc(Br)cc2)[nH]c1=O | -2.36% |
| COc1ccc2c(Cl)c(-c3nnco3)sc2c1 | 0.91% |
| COC(=O)CSc1nc(C2CC2)nc2ccccc12 | 2.09% |
| Cc1ccsc1C(=O)OCC(=O)Nc1cccc(F)c1 | -2.87% |
| O=C(c1ccc(F)cc1)c1cn(Cc2ccc(F)cc2)c2cc3c(cc2c1=O)OCCO3 | 0.17% |
| Cc1ccc(CSc2ccc(S(=O)(=O)N3CCCCC3)cn2)cc1 | -3.1% |
| CCc1nc(SCC(=O)NNC(=O)c2ccc(C)cc2)c2ccccc2n1 | -9.92% |
| CCCCNc1c(-c2cccc(Sc3ccc(OC)cc3)c2)nc2ccccn12 | 17.3% (active) |
| CC(=O)N1CCCc2cc(S(=O)(=O)N3CCCC(C(=O)NCc4ccc(Cl)cc4)C3)ccc21 (stereo not drawn) | 4.27% |
| CC(=O)c1nc(N2C(=O)C3CC=C(C)CC3C2=O)sc1C (stereo not drawn) | -5.65% |
| Cc1nc(/N=C(\N)NC(=O)NC2CCCCC2)nc2ccccc12 | 13.3% (active) |
| COc1ccc(S(=O)(=O)N2CCOCC2)cc1NC(=O)CSc1ncnc2ccccc12 | -10% |
| Cc1cccc(NC(=O)c2nc(S(=O)(=O)Cc3ccccc3)ncc2Cl)c1 | 88.2% (active) |
| CC(=O)Nc1cccc(OCC(=O)/C=C2\N(C)c3ccccc3C2(C)C)c1 | 13.8% (active) |
| Cc1cc2ccccc2n1CCNC(=O)COc1ccc2ccccc2c1 | 3.16% |
| CCCc1nc(SCC(=O)Nc2ccc(S(=O)(=O)N(C)C)cc2)c2ccccc2n1 | 11.4% (active) |

| SMILES | inhibition |
| --- | --- |
| O=C(NC(Nc1nc2ccc([N+](=O)[O-])cc2s1)(C(F)(F)F)C(F)(F)F)c1ccccc1 | 60.2% (active) |
| NC(=O)C1CCN(Cc2nc3c(Br)cc(Br)cc3c(=O)[nH]2)CC1 | -0.26% |
| Cc1ccnc(NC(=O)C2CCN(S(=O)(=O)c3c(C)c(C)cc(C)c3C)CC2)c1 | -5.26% |
| Cc1sc2ncnc(SCC(=O)Nc3ccc(CN4CCCC4)cc3)c2c1C | 4.39% |
| N#Cc1ccc(OCC(=O)Nc2nc(-c3ccccn3)cs2)cc1 | 6.29% |
| Fc1ccc2[nH]c3c(N4CCSCC4)ncnc3c2c1 | 49.1% (active) |
| CCCOc1ccc(C2C(C(=O)c3ccc(C)o3)=C(O)C(=O)N2CCCn2ccnc2)cc1 (stereo not drawn) | -8.43% |
| Cc1ccc(Oc2cnn(-c3ccccc3)c(=O)c2Br)cc1 | -5.84% |
| CCCCC(=O)NC(c1ccc(OC)c(OC)c1)c1ccc2cccnc2c1O (stereo not drawn) | 34.6% (active) |
| Cn1c(=S)sc2ccc3ccccc3c21 | -9.96% |
| COc1ccc(NC(=O)COC(=O)CNC(=O)C2CCCCC2)cc1 | -1.65% |
| CC(=O)c1sc2nc(SCC(=O)N3CCCCC3)[nH]c(=O)c2c1C | -4.99% |
| CCOC(=O)c1c(-c2ccccc2)oc2cc(Br)c(O)cc12 | -6.88% |
| Cc1ccc(CNC(=O)Nc2nnc([C@H]3C[C@H](O)[C@@H](CO)O3)s2)cc1 | -1.07% |
| O=C(Nc1ccc(N2CCN(C(=O)c3ccccc3)CC2)c(Cl)c1)c1cccnc1 | 10.4% (active) |
| COc1ccc(C(=O)Nc2nc(-c3ccc(S(=O)(=O)N4CCOCC4)cc3)cs2)cc1 | 24.7% (active) |
| O=C(Nc1cccn(Cc2ccccc2Cl)c1=O)NC1CCCCC1 | -0.08% |
| O=C(Oc1ccccc1)Oc1ccc2c(c1)oc(=O)c1ccccc12 | -2.43% |
| O=c1[nH]cccc1-c1nc2ccccc2n1Cc1ccc(Cl)cc1 | 18% (active) |
| CCC(C)(O)C(=O)OC1C(=O)OC2CC3C(C)=CC(=O)C(O)C3(C)C3C4(O)OCC23C1C(C)C4O (stereo not drawn) | 31.5% (active) |
| COc1cc(-n2c(=S)[nH]c3ccc(C)cc3c2=O)c(Cl)cc1Cl | -3.19% |
